This passage reports growth inhibition results from PubChem BioAssay (NCI).

A short description of experiment [1]: NCI Yeast Anticancer Drug Screen. Data for the rad50 strain (AID 155).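 Note: 0% = growth of vehicle-only cultures of the same strain.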 The conditions noted are these: S. cerevisiae rad50 strain growth inhibition, stronger effect = higher value. In outline:
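Readout: growth inhibition relative to vehicle-treated cultures. Compound exposure was carried out in a genetically defined yeast strain deficient in DNA damage repair.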

Experiment [2] is described as follows: NCI Yeast Anticancer Drug Screen. Data for the mec2-1 strain (AID 157). The settings on record: S. cerevisiae mec2-1 strain, stronger effect = higher value. An outline of the steps: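 Each compound was tested on mec2-1 yeast, a strain altered in DNA damage repair or cell cycle control. Growth inhibition is reported relative to vehicle.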
Experiment [3] is described as follows: NCI Yeast Anticancer Drug Screen. Data for the sgs1 mgt1 strain (AID 161).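 Note: 0% = growth of cultures given vehicle only.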 The settings on record: S. cerevisiae sgs1 mgt1 strain, stronger effect = higher value. An outline of the steps: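 Test agents were incubated with a DNA-repair-mutant yeast strain. Growth was then read and compared against vehicle-treated controls.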
A short description of experiment [4]: NCI Yeast Anticancer Drug Screen. Data for the cln2 rad14 strain (AID 165).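 Note: 0% = growth equal to vehicle treated cultures.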 The conditions noted are these: S. cerevisiae cln2 rad14 strain, stronger effect = higher value. An outline of the steps: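 Test compounds were added to cln2 rad14 yeast cultures; inhibition of growth was then determined by comparison with vehicle treatment.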
A short description of experiment [5]: NCI Yeast Anticancer Drug Screen. Data for the bub3 strain (AID 167). The conditions noted are these: S. cerevisiae bub3 mutant strain, stronger effect = higher value. In outline:
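Readout: yeast growth inhibition, expressed relative to vehicle-only wells. The test organism is a mutant strain from a panel with lesions in DNA repair or checkpoint genes.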

Experiment [6] is described as follows: NCI Yeast Anticancer Drug Screen. Data for the mlh1 rad18 strain (AID 175). The conditions noted are these: S. cerevisiae mlh1 rad18 strain growth inhibition, stronger effect = higher value. An outline of the steps:
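Inhibition values reflect reduced growth of mutant yeast versus vehicle-treated controls following compound exposure; the mutations affect DNA damage repair.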

[7] abbreviates: at 5.0 µM (retest, dose inferred, filed as 0.5).
[8] abbreviates: at 50.0 µM (retest, dose inferred, filed as 5.0).

The panel holds about 79,000 compounds, 15% with a hit somewhere; the sample as a whole holds those more often. Values without a mark were called inactive. Calls of active or inactive are those of the source. Cut-off read from the data, not from the text of the source: active = growth inhibition above about 70%; inactive = the rest.

As for `Nc1ccc(Cc2ccc(N)cc2[N+](=O)[O-])c([N+](=O)[O-])c1`, the growth inhibition in experiment [1] (setting [7]) is 1%; in experiment [1] (setting [8]), 0%; in experiment [1] (at 50.0 µM), 14.6%; in experiment [2] (setting [7]), 5%; in experiment [2] (setting [8]), 7%; in experiment [2] (at 50.0 µM) it was 25.9%. Also, the growth inhibition is 6% in experiment [3] (setting [7]); 74% (active) in experiment [3] (setting [8]); 66.8% in experiment [3] (at 50.0 µM); 5% in experiment [4] (setting [7]); 31% in experiment [4] (setting [8]); 39% in experiment [4] (at 50.0 µM). Further, the growth inhibition in experiment [5] (setting [7]) was -4%; in experiment [5] (setting [8]), -3%; in experiment [5] (at 50.0 µM), 35.4%; in experiment [6] (setting [7]), -6%; in experiment [6] (setting [8]) it was -2%; in experiment [6] (at 50.0 µM), -18.9%.

On to `Cc1cc(Cl)c(O)c(-c2cc(-c3cccc([N+](=O)[O-])c3)c3c(N)[nH]c(=S)nc3n2)c1`, for which the growth inhibition is -6% in experiment [1] (setting [7]); 46% in experiment [1] (setting [8]); 28.6% in experiment [1] (at 50.0 µM); -6% in experiment [2] (setting [7]); 23% in experiment [2] (setting [8]); 23.2% in experiment [2] (at 50.0 µM). For the same molecule, the growth inhibition was 3% in experiment [3] (setting [7]); 38% in experiment [3] (setting [8]); 20.3% in experiment [3] (at 50.0 µM); 12% in experiment [4] (setting [7]); 33% in experiment [4] (setting [8]); 55% in experiment [4] (at 50.0 µM). Moreover, the growth inhibition is -5% in experiment [5] (setting [7]); 45% in experiment [5] (setting [8]); -6.15% in experiment [5] (at 50.0 µM); 5% in experiment [6] (setting [7]); 50% in experiment [6] (setting [8]); 25.8% in experiment [6] (at 50.0 µM).

Turning to `Nc1ccc(/C=C/c2ccccc2)cc1`, the growth inhibition was 3% in experiment [1] (setting [7]); 61% in experiment [1] (setting [8]); 87.5% (active) in experiment [1] (at 50.0 µM); -9% in experiment [2] (setting [7]); 33% in experiment [2] (setting [8]); 80.3% (active) in experiment [2] (at 50.0 µM). Also, the growth inhibition in experiment [3] (setting [7]) was -2%; in experiment [3] (setting [8]), 47%; in experiment [3] (at 50.0 µM) it was 81.5% (active); in experiment [4] (setting [7]) it was -10%; in experiment [4] (setting [8]), 45%; in experiment [4] (at 50.0 µM), 82.8% (active). Also, the growth inhibition in experiment [5] (setting [7]) is -2%; in experiment [5] (setting [8]) it was 44%; in experiment [5] (at 50.0 µM) it was 95.5% (active); in experiment [6] (setting [7]) it was 3%; in experiment [6] (setting [8]) it was 73% (active); in experiment [6] (at 50.0 µM) it was 94% (active).

For `O=S(=O)(c1ccc(OCC(O)COc2ccc(S(=O)(=O)c3ccc(OCC4CO4)cc3)cc2)cc1)c1ccc(OCC2CO2)cc1` (configuration not stated), the growth inhibition in experiment [1] (setting [7]) was -5%; in experiment [1] (setting [8]) it was -9%; in experiment [1] (at 50.0 µM), 21.6%; in experiment [2] (setting [7]) it was 4%; in experiment [2] (setting [8]) it was 11%; in experiment [2] (at 50.0 µM), 37.2%. Moreover, the growth inhibition in experiment [3] (setting [7]) was 0%; in experiment [3] (setting [8]), 19%; in experiment [3] (at 50.0 µM) it was 63.1%; in experiment [4] (setting [7]), 3%; in experiment [4] (setting [8]) it was 25%; in experiment [4] (at 50.0 µM) it was 2.95%. Also, the growth inhibition in experiment [5] (setting [7]) is -4%; in experiment [5] (setting [8]), -2%; in experiment [5] (at 50.0 µM), -20.5%; in experiment [6] (setting [7]), 8%; in experiment [6] (setting [8]), 29%; in experiment [6] (at 50.0 µM), 78.1% (active).

For the molecule `CCC(CC)COC(=O)C(C)=O`, the growth inhibition in experiment [1] (setting [7]) was -2%; in experiment [1] (setting [8]), 1%; in experiment [1] (at 50.0 µM) it was -11.7%; in experiment [2] (setting [7]), 2%; in experiment [2] (setting [8]) it was 0%; in experiment [2] (at 50.0 µM) it was 19.4%. Besides, the growth inhibition was 1% in experiment [3] (setting [7]); 3% in experiment [3] (setting [8]); 18.1% in experiment [3] (at 50.0 µM); -1% in experiment [4] (setting [7]); -4% in experiment [4] (setting [8]); 25.6% in experiment [4] (at 50.0 µM). Moreover, the growth inhibition in experiment [5] (setting [7]) was 0%; in experiment [5] (setting [8]), 5%; in experiment [5] (at 50.0 µM) it was 4.3%; in experiment [6] (setting [7]) it was -1%; in experiment [6] (setting [8]) it was 2%; in experiment [6] (at 50.0 µM) it was 26.9%.

For `ON=C1c2ccccc2-c2ccccc21`, the growth inhibition in experiment [1] (setting [7]) was 8%; in experiment [1] (setting [8]) it was 58%; in experiment [1] (at 50.0 µM), 54.2%; in experiment [2] (setting [7]) it was 2%; in experiment [2] (setting [8]), 21%; in experiment [2] (at 50.0 µM) it was -3.05%. Also, the growth inhibition in experiment [3] (setting [7]) was 2%; in experiment [3] (setting [8]) it was 30%; in experiment [3] (at 50.0 µM), 41.5%; in experiment [4] (setting [7]), -12%; in experiment [4] (setting [8]) it was -6%; in experiment [4] (at 50.0 µM), -68.6%. Moreover, the growth inhibition in experiment [5] (setting [7]) was -4%; in experiment [5] (setting [8]), 9%; in experiment [5] (at 50.0 µM) it was 30.9%; in experiment [6] (setting [7]), 9%; in experiment [6] (setting [8]) it was 58%; in experiment [6] (at 50.0 µM), 71.7% (active).

As to `Cc1c2c(c(C)c3ccncc13)S(=O)(=O)c1ccccc1-2`, the growth inhibition in experiment [1] (setting [7]) was 88% (active); in experiment [1] (setting [8]) it was 87% (active); in experiment [1] (at 50.0 µM), 94.3% (active); in experiment [2] (setting [7]), 52%; in experiment [2] (setting [8]) it was 69%; in experiment [2] (at 50.0 µM), 36.2%. The growth inhibition is 38% in experiment [3] (setting [7]); 65% in experiment [3] (setting [8]); 55.3% in experiment [3] (at 50.0 µM); 39% in experiment [4] (setting [7]); 36% in experiment [4] (setting [8]); 28.9% in experiment [4] (at 50.0 µM). The growth inhibition is 41% in experiment [5] (setting [7]); 33% in experiment [5] (setting [8]); 55% in experiment [5] (at 50.0 µM); 75% (active) in experiment [6] (setting [7]); 85% (active) in experiment [6] (setting [8]); 79.9% (active) in experiment [6] (at 50.0 µM).

For the molecule `OCc1ccc(OCc2ccccc2)c(OCc2ccccc2)c1`, the growth inhibition in experiment [1] (setting [7]) is 6%; in experiment [1] (setting [8]), 15%; in experiment [1] (at 50.0 µM) it was 88.2% (active); in experiment [2] (setting [7]), 7%; in experiment [2] (setting [8]), 14%; in experiment [2] (at 50.0 µM) it was 77.1% (active). The growth inhibition is -8% in experiment [3] (setting [7]); 47% in experiment [3] (setting [8]); 92.8% (active) in experiment [3] (at 50.0 µM); 51% in experiment [4] (setting [7]); 26% in experiment [4] (setting [8]); 80.3% (active) in experiment [4] (at 50.0 µM). The growth inhibition was 10% in experiment [5] (setting [7]); 55% in experiment [5] (setting [8]); 94.5% (active) in experiment [5] (at 50.0 µM); 0% in experiment [6] (setting [7]); 62% in experiment [6] (setting [8]); 96.5% (active) in experiment [6] (at 50.0 µM).

In the case of `Cc1ccnc2c1ccc1c(C)ccnc12`, the growth inhibition in experiment [1] (setting [7]) was 10%; in experiment [1] (setting [8]), 98% (active); in experiment [1] (at 50.0 µM), 99% (active); in experiment [2] (setting [7]), -17%; in experiment [2] (setting [8]) it was 99% (active); in experiment [2] (at 50.0 µM), 99.1% (active). Besides, the growth inhibition was 14% in experiment [3] (setting [7]); 99% (active) in experiment [3] (setting [8]); 99.2% (active) in experiment [3] (at 50.0 µM); -21% in experiment [4] (setting [7]); 97% (active) in experiment [4] (setting [8]); 98.5% (active) in experiment [4] (at 50.0 µM). Also, the growth inhibition in experiment [5] (setting [7]) is -25%; in experiment [5] (setting [8]), 98% (active); in experiment [5] (at 50.0 µM), 99.1% (active); in experiment [6] (setting [7]), 1%; in experiment [6] (setting [8]) it was 98% (active); in experiment [6] (at 50.0 µM), 99% (active).
